Assay [1] concerns the target Lysosomal acid glucosylceramidase (Homo sapiens) (UniProt P04062). The assay is described as follows: Glucocerebrosidase-p2 (AID 348; in the data active = potency below about 10 µM; also: potency is read from the fitted curve at half-maximal effect). The following applies: purified GBA, blue fluorogenic substrate, 40 min. In a few lines: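 Normal human glucocerebrosidase (0.2 nM) with blue fluorogenic substrate (80 uM final) in citrate/phosphate pH 5.9 with 10mM sodium taurocholate, 0.01% tween-20; 40 min RT, NaOH/glycine stop; fluorescence Ex 365/Em 440; AC50 from a titration from 0.6 nM upwards.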

Assay [2] can be described thus: AP1 Signaling Pathway (AID 357; active = well fitted curve in either direction with a large enough effect, not every such curve was filed as active;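 also: ME-180 reporter cells stimulated with EGF at its EC50 level; % is scaled to controls: 0 for no effect and ±100 for the full control effect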). The following applies: ME-180 AP-1-bla reporter, EGF-induced, beta-lactamase ratio, 5 h; at 7.69 µM (top of the series) unless noted. The method, boiled down:
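Cells are seeded overnight, exposed to compound titrations and an EC50 level of EGF for 5 hours at 37 °C, then loaded with CCF4 dye for 2.5 hours. Beta-lactamase activity under the AP-1 element is read as a blue/green ratio.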

Assay [3] has as its target Cytochrome P450 1A2 (Homo sapiens) (UniProt P05177). The assay is described as follows: p450-cyp1a2 (AID 410; calls by dose curve; also: potency is read from the fitted curve at half-maximal effect;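 as to activity change, negative = inhibition: -100% = full effect of reference inhibitor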). The following applies: recombinant CYP1A2, luciferin-ME demethylation, luminescence; series mostly up to 57 µM. In a few lines:
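20nM CYP1A2, 100uM Luciferin-ME (=Km), 100mM KPO4; cpd 10 min RT; +NADPH regen, 60 min RT; stop/detect 20 min; luminescence. Normalized to furafylline 57 uM = full inhibition.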

Assay [4] in a line: NFAT Signaling Pathway (AID 444; active = well fitted curve in either direction with a large enough effect, not every such curve was filed as active;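 also: carbachol stimulus at about its EC50 of 1 µM final; % is scaled to controls: 0 for no effect and ±100 for the full control effect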). The following applies: Jurkat NFAT-bla M1, carbachol, beta-lactamase ratio, 5 h; at 7.69 µM (top of the series) unless noted. In a few lines:
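Jurkat cells carrying an NFAT-driven β-lactamase reporter and co-transfected muscarinic M1 receptor were treated with compound plus carbachol (1 uM final, an EC50 level) for 5 h at 37 °C. CCF4 loading followed for 1 h at RT; 460/530 nm ratio gave %activity.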

The nature of assay [5]: Stat Signaling Pathway (AID 446; active = well fitted curve in either direction with a large enough effect, not every such curve was filed as active;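 also: ME-180 cervical cancer cells given 40 pM IL-6 alongside compound; SIE-controlled beta-lactamase reporter measured as 460/530 nm FRET emission ratio; % is scaled to controls: 0 for no effect and ±100 for the full control effect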). The following applies: ME-180 (cervical carcinoma) SIE beta-lactamase reporter, IL-6 stimulated, 5 h; at 7.69 µM (top of the series) unless noted. In a few lines:
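Compound effects on IL-6-induced STAT reporter activity were measured in ME-180 cells. After overnight culture, cells were co-treated with 40 pM IL-6 for 5 hrs before beta-lactamase substrate loading at room temperature.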

Assay [6] addresses Glucocorticoid receptor (Homo sapiens) (UniProt P04150). The assay is described as follows: GR-GFP Redistribution (AID 450;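 active = compounds whose dose series gives a full or clear partial fitted curve of increased nuclear translocation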; also: potency is read from the fitted curve at half-maximal effect). The following applies: U2OS GR-GFP nuclear translocation, laser cytometry, 2 h.
For assay [7] the target is unchanged. The assay is described as follows: GR-EFC Redistribution (AID 451; calls by dose curve; also: potency is read from the fitted curve at half-maximal effect). The following applies: CHO-K1 GR-EFC translocation, beta-gal luminescence, 2 h. The method, boiled down: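 CHO-K1 cells stably expressing nuclear-localized β-gal enzyme acceptor and GR fused C-terminally to the enzyme donor fragment; ligand-driven nuclear translocation restores β-gal by complementation. Compounds titrated up to 46 uM final, 2 h at 37 °C; luminescence read.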

Assay [8] deals with Mitogen-activated protein kinase 10 (Mus musculus) (UniProt Q61831). The assay is described as follows: JNK3 AlphaScreen Assay (AID 530; active = well fitted curve in either direction with a large enough effect, not every such curve was filed as active;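 also: kinase came from lysate of stimulated human HepG2 cells; signal reports phosphorylation of biotinylated GST-cJun 1-79 at Ser73 with 10 µM ATP; % is scaled to controls: 0 for no effect and ±100 for the full control effect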). The following applies: JNK3 lysate, c-Jun phosphorylation; series mostly up to 57.1 µM. The method, boiled down:
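Biotinylated GST-cJun(1-79) served as substrate for JNK3 in HepG2 lysates stimulated with IL-1beta and TNF-alpha. ATP was 10 uM final, pH 7.6. Ser73 phosphorylation was quantified by AlphaScreen (680 nm excitation).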
On the technique in general: In Alpha technology, singlet oxygen from a donor bead excites a nearby acceptor bead.

Assay [9] deals with 3',5'-cyclic-AMP phosphodiesterase 4B (Homo sapiens) (UniProt Q07343). The assay is described as follows: qHTS Assay for Inhibitors of PDE-IV (AID 607; active = well fitted activation curve with a large enough effect in the main read-out, with a control signal flat, not every such curve was filed as active; also: % of control where 0% means no effect). The following applies: HEK293 ACTOne CNG channel cells, membrane potential fluorescence; series mostly up to 22.9 µM. The method, boiled down:
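ACTOne HEK293 cells carry a modified cAMP-gated CNG channel and express endogenous PDE4; plated 1000 cells/well, compounds up to 22.9 uM final. Membrane-potential dye fluorescence (ex 535/em 590) was read; parental cells received 10 uM forskolin + 100 uM RO 20-1724.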

Assay [10] can be described thus: Confirmation and Secondary Assay for Modulators of Hemoglobin Beta Chain Splicing at IVS2 654 locus (AID 910).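 Also: per-well total GFP intensity by laser scanning cytometry after 2-day treatment; % of control where 0% means no effect.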 The following applies: HeLa EGFP-654 splicing reporter, GFP fluorescence, 48 h; series mostly up to 38.3 µM. In a few lines: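 HeLa cells stably carrying EGFP interrupted by mutant beta-globin IVS2-654 intron (CMV-driven) were treated with compound for 2 days at 37C; corrected splicing was scored as total peak GFP intensity per well (488 nm excitation, 500-520 nm emission).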

Assay [11] is described as follows: Confirmation and Secondary Assay for Modulators of Hemoglobin Beta Chain Splicing at IVS2 705 locus (AID 930).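 Also: HeLa cells stably expressing the EGFP-705 splicing reporter; GFP fluorescence per well restored by corrected splicing of the IVS2-705 intron in EGFP; % of control where 0% means no effect.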 The following applies: HeLa EGFP-705 splicing reporter, GFP fluorescence, 48 h; series mostly up to 38.3 µM. In a few lines:
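Assay measures total GFP intensity per well in HeLa EGFP-705 cells after 2 days with compound; mis-splicing normally truncates EGFP, so fluorescence indicates corrected splicing.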

Assay [12] in a line: qHTS Assay for Lipid Storage Modulators (AID 1519; calls by dose curve). The following applies: Drosophila S3 cells, BODIPY lipid droplet/cell ratio, laser cytometry, cells loaded with oleic acid; for activity change, negative = inhibition: at 57.5 µM (top of the series). In a few lines:
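Cells seeded at 5,000 per well were treated with compounds over a concentration series and loaded with oleic acid (400 uM, as added). Lipid droplet fluorescence (488 nm excitation, 500-530 nm channel) was read by laser-scanning cytometry and normalized to 20 uM Triacsin C.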
(qHTS replaces the single test concentration by a dilution series.)

Assay [13] addresses Ubiquitin carboxyl-terminal hydrolase 1 (Homo sapiens) (UniProt O94782). The assay is described as follows: Inhibitors of USP1/UAF1: Pilot qHTS (AID 504865).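 Also: rhodamine fluorescence freed from ubiquitin-rhodamine substrate followed over time; top concentration of the series differs between compounds; % is scaled to controls: 0 for no effect and ±100 for the full control effect; nearly all actives have a fitted effect of over 35% in size.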 The following applies: purified USP1/UAF1, Ub-rhodamine cleavage fluorescence; series mostly up to 54.9 µM. The method, boiled down:
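1nM USP1/UAF1 + cpd, 15 min RT; start w/ Ub-Rho 150nM final; kinetic FL 480/540 nm, 6 reads q60 s. Buffer 50mM HEPES pH 7.8, 0.5mM EDTA, 1mM TCEP, 0.01% Tween-20, 0.1 mg/ml BSA.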

The nature of assay [14]: Primary qHTS for small molecule stabilizers of the endoplasmic reticulum resident proteome: Secreted ER Calcium Modulated Protein (SERCaMP) assay (AID 1508630). Also: % is scaled to controls: 0 for no effect and ±100 for the full control effect. The following applies: SH-SY5Y GLuc-SERCaMP (Gaussia luciferase released on ER calcium loss) secretion, thapsigargin, luminescence; series mostly up to 38.4 µM. In a few lines:
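The SH-SY5Y reporter protocol was run at 3 concentrations up to 38.3 uM (primary) or 11 concentrations (follow-up): 16 h compound, 100 nM thapsigargin for 4 h, then extracellular luciferase luminescence.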

For assay [15], the target named is Cytochrome P450 3A4 (Homo sapiens) (UniProt P08684). The assay is described as follows: qHTS Assay for Activators of Cytochrome P450 3A4 (AID 885). Also: nearly all actives have a fitted effect of over 65% in size. The following applies: recombinant CYP3A4, Luciferin-PPXE luminescence, 60 min; series mostly up to 57.1 µM. The method, boiled down:
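CYP3A4 activity: Luciferin-PPXE O-dealkylation, 25uM substrate, 200mM KPO4, RT throughout. Read-out is luciferase luminescence; higher values reflect activation.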

Assay [16] concerns the target Dual specificity protein kinase CLK4 (Homo sapiens) (UniProt Q9HAZ1). The assay is described as follows: qHTS Assay for Inhibitors of CDC-like Kinase 4 (ADP-FP Assay) (AID 1795).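 Also: recombinant human CLK4 phosphorylating RS repeat peptide at 1 µM ATP; % is scaled to controls: 0 for no effect and ±100 for the full control effect; nearly all actives have a fitted effect of over 60% in size.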 The following applies: Transcreener ADP fluorescence polarization; series mostly up to 50 µM. The method, boiled down:
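FP readout: Orange Transcreener ADP2 tracer (4 nM) plus ADP antibody, read after 30 min at room temperature. Kinase step: 6.25 nM Clk4, 100 uM RS peptide, 1 uM ATP, pH 7.5, 1 h.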

For assay [17], the target named is Cytochrome P450 3A4 (Homo sapiens) (UniProt P08684). The assay is described as follows: qHTS Assay for Inhibitors and Substrates of Cytochrome P450 3A4 (AID 884). Also: potency is read from the fitted curve at half-maximal effect; nearly all actives have a fitted effect of over 50% in size. The following applies: recombinant CYP3A4, Luciferin-PPXE luminescence; series mostly up to 57.1 µM. The method, boiled down: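 Luminescent readout of luciferin produced by CYP3A4 (20 nM) dealkylation of Luciferin-PPXE, 25 uM (its KM). NADPH-driven reaction ran 60 min at RT after 10 min compound preincubation; data scaled to 57 uM ketoconazole as 100% inhibition.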
Cytochrome P450 3A4 (Homo sapiens), sequence (P08684 whole entry, looked up): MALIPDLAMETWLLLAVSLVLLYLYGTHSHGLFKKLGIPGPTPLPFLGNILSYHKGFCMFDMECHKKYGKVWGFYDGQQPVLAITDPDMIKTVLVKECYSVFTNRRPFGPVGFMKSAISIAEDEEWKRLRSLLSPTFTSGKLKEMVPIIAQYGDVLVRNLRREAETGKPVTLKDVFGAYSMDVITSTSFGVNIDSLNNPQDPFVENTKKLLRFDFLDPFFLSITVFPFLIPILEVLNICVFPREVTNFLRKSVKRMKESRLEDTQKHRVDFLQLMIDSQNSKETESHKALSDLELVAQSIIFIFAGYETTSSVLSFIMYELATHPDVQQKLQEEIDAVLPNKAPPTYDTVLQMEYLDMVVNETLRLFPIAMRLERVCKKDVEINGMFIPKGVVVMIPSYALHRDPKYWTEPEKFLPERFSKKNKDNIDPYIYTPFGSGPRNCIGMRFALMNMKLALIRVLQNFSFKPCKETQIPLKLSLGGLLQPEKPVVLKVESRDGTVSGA

In assay [18] the target is Cytochrome P450 2C19 (Homo sapiens) (UniProt P33261). The assay is described as follows: qHTS Assay for Inhibitors and Substrates of Cytochrome P450 2C19 (AID 899). Also: potency is read from the fitted curve at half-maximal effect; nearly all actives have a fitted effect of over 60% in size. The following applies: recombinant CYP2C19, luciferin-H EGE luminescence; series mostly up to 57.1 µM. In a few lines:
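Human CYP2C19 (5nM) with Luciferin-H EGE at 10uM (its KM) in 50mM KPO4 was preincubated with compound for 10 min at 37C. NADPH regeneration started a 60 min 37C reaction. Luciferin was read by luminescence, normalized to 57uM ketoconazole.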

[19] abbreviates: measured here: cell count channel max response.
[20] abbreviates: measured here: lipid channel max response.

Records with an inconclusive call do not appear. Activity calls are given as the source filed them. Unless noted, calls follow the shape of the dose curve; as a rule, active = well fitted curve in the direction sought with a large enough effect; inconclusive = small, poorly fitted or top-dose-only effect, or another doubt; inactive = no such curve, though single readings can be large; an effect the other way counts as inactive or inconclusive. Where only a bound is given, the exact number is not on record here.

Glucocorticoid receptor (Homo sapiens), sequence (P04150 whole entry, looked up, the tested form may be a part): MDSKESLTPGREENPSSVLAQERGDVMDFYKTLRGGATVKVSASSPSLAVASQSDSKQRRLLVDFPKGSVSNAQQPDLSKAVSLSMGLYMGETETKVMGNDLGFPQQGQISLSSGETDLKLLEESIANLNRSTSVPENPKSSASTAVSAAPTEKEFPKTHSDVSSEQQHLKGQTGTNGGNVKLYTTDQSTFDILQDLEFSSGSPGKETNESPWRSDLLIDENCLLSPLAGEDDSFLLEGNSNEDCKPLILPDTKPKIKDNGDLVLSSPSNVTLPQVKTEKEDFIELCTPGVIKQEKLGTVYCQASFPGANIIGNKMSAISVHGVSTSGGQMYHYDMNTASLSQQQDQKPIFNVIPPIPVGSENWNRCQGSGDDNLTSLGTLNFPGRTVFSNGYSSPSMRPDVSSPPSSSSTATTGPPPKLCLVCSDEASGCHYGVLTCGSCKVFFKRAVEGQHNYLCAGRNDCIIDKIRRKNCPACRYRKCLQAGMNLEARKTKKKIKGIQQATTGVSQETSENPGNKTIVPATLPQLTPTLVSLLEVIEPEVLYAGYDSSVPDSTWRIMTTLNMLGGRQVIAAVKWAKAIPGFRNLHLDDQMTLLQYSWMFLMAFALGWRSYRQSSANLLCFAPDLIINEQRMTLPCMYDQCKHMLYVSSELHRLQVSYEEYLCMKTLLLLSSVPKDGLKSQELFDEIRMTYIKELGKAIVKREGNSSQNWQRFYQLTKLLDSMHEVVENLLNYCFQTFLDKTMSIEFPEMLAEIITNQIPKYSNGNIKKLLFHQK
Ubiquitin carboxyl-terminal hydrolase 1 (Homo sapiens), sequence (O94782 whole entry, looked up): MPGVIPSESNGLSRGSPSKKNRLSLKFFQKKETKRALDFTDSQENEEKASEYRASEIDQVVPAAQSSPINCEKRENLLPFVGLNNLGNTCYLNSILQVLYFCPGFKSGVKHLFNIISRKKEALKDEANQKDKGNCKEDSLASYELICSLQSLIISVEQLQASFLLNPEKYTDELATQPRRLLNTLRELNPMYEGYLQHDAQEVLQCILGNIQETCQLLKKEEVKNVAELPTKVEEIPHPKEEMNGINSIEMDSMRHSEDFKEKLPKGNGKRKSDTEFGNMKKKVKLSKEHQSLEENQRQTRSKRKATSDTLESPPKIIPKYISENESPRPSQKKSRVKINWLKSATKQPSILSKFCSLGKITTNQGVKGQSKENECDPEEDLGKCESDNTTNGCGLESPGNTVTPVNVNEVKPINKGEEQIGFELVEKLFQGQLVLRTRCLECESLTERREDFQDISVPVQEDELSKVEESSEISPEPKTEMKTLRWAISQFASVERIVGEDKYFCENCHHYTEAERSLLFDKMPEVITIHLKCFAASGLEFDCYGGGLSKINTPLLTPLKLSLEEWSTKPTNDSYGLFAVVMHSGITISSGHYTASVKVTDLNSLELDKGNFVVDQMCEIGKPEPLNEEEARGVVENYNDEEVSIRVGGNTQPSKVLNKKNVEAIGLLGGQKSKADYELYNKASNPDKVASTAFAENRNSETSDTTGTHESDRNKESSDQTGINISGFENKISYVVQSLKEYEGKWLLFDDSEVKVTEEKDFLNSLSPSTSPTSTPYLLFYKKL
Dual specificity protein kinase CLK4 (Homo sapiens), sequence (Q9HAZ1 whole entry, looked up): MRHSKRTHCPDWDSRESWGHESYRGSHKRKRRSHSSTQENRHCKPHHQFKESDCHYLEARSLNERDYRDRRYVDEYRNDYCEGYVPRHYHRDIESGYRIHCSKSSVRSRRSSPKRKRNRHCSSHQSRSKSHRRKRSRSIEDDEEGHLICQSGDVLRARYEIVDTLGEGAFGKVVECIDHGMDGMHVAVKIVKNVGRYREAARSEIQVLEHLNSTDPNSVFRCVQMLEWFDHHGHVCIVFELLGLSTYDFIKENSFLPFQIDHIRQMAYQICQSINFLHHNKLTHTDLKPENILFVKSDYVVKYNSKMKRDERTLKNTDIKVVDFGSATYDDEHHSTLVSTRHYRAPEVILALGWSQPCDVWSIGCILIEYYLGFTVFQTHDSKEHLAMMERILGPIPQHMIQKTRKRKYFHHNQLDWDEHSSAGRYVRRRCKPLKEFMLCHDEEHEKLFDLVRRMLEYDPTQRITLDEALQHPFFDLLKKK
Lysosomal acid glucosylceramidase (Homo sapiens), sequence (P04062 whole entry, looked up): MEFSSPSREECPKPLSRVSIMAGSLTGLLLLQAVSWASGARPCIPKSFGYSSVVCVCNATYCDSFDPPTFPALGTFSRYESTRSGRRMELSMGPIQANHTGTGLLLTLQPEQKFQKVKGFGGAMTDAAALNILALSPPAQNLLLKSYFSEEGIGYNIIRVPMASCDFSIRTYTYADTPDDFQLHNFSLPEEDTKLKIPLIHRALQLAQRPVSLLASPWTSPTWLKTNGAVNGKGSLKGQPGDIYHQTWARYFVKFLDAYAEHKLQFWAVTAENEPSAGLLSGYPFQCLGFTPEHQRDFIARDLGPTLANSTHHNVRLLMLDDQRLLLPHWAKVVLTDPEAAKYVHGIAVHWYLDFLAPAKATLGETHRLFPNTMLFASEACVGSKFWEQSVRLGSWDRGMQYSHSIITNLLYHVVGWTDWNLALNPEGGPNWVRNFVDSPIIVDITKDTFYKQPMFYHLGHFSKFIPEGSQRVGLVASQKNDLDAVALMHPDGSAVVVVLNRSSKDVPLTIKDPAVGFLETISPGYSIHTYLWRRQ
3',5'-cyclic-AMP phosphodiesterase 4B (Homo sapiens), sequence (Q07343 whole entry, looked up): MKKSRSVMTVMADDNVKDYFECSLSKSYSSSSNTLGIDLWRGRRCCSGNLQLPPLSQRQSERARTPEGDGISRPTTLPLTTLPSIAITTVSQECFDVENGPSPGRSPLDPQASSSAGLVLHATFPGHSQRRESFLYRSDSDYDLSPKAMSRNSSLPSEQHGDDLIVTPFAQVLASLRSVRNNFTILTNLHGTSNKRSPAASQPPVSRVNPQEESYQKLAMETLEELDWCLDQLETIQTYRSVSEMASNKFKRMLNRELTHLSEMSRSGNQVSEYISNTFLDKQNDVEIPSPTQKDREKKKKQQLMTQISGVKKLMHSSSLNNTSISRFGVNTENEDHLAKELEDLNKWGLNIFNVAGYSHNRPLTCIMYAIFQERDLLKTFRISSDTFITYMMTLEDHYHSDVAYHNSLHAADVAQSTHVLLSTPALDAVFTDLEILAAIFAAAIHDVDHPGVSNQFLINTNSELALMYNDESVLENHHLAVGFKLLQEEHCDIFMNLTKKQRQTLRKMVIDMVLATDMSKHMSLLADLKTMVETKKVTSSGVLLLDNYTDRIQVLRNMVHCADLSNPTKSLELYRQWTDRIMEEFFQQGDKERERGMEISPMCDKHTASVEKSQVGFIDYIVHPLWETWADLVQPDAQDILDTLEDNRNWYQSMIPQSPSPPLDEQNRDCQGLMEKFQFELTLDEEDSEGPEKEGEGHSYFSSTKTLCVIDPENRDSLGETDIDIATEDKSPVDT
Cytochrome P450 1A2 (Homo sapiens), sequence (P05177 whole entry, looked up): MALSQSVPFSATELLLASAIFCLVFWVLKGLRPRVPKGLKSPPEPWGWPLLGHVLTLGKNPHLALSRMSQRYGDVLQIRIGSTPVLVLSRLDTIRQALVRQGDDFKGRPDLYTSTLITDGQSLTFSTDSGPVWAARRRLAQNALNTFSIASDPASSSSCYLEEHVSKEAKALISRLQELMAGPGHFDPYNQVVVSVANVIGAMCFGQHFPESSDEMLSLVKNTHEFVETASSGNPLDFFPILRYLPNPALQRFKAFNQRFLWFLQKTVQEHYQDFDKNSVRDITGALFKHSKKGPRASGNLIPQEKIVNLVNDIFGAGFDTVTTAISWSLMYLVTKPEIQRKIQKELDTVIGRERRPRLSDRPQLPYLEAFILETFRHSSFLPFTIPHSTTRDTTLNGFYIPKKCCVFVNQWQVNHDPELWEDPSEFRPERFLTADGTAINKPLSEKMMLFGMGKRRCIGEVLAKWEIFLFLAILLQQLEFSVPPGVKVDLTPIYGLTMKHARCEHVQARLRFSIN
Cytochrome P450 2C19 (Homo sapiens), sequence (P33261 whole entry, looked up): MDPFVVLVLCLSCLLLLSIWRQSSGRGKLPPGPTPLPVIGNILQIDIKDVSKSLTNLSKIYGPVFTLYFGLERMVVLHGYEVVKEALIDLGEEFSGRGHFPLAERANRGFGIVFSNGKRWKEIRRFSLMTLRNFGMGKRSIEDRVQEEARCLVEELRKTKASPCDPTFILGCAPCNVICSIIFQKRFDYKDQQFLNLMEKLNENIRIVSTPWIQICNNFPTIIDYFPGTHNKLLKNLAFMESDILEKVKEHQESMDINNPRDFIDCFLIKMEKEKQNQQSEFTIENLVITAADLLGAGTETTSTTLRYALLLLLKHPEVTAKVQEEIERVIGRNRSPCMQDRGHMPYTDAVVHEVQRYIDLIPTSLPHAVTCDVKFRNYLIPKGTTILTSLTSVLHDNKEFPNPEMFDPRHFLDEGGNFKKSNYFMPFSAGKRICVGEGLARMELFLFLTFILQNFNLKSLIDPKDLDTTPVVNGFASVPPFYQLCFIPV

On to `COCCNc1cc(-c2ccccc2CN(C)C)ncn1`, for which the Potency in assay [1] was > 11.4 µM (inactive); in assay [6] it was > 46 µM (inactive); in assay [7], > 46 µM (inactive). The results for the activity change, negative = inhibition in assay [2], in [4] and in assay [12] were 1.28% (inactive), -0.403% (inactive) and 4.45% (inactive), respectively. The Potency result in assay [3], in assay [9], in assay [13] and in [14] was “inactive” throughout. The activity, negative = inhibition in assay [5] is 13.5% (inactive). Moreover, the compound was classed as inactive in assay [8], in assay [10] and in assay [11]. Moreover, the max response in assay [12] (setting [19]) was determined as 21.8%; in assay [12] (setting [20]), 24.8%.

For the compound `CC(=O)NCCNc1ccnc(-c2ccccc2C(F)(F)F)n1`, the Potency in [1] is > 11.4 µM (inactive); in assay [3], 15.8 µM (active); in assay [6], > 46 µM (inactive); in assay [7], > 46 µM (inactive). Also, the activity change, negative = inhibition in assay [2] was 0.161% (inactive); in assay [4], -3.29% (inactive); in assay [12], 4.45% (inactive). In addition, the activity, negative = inhibition in assay [5] was 11.9% (inactive). In [8], the compound was classed as inactive. Further, the Potency result in assay [9], in assay [15], in assay [16], in assay [13] and in assay [14] was “inactive” in each case. In addition, the figures for the max response in assay [12] (setting [19]) and in [12] (setting [20]) were 8.35% and 14.6%, respectively.

`COc1ccc2[nH]cc(CCNc3ncncc3-c3c(C)noc3C)c2c1`: the Potency in assay [1] was > 11.4 µM (inactive); in [3] it was 12.6 µM (active); in assay [6], > 46 µM (inactive); in assay [7] it was > 46 µM (inactive); in [17], 0.794 µM (active); in [18] it was 3.16 µM (active). Moreover, the results for the activity change, negative = inhibition in assay [2], in [4] and in [12] were -11.4% (inactive), -0.0502% (inactive) and 7.61% (inactive), respectively. For the same compound, in assay [5], the activity, negative = inhibition is -10.2% (inactive). Besides, in assay [8], the compound was classed as inactive. For the same compound, the Potency entry in assay [9], in assay [15], in [16], in [13] and in assay [14] was “inactive” in each case. In addition, the max response in assay [12] (setting [19]) amounted to 11.1%; in assay [12] (setting [20]), 18.3%.

Take `COc1ccc(-c2nc3cnc(Nc4cccc(OC)c4)nc3n(C)c2=O)cc1`: the Potency in [1] was > 11.4 µM (inactive); in assay [6] it was > 9.22 µM (inactive); in assay [7], > 46 µM (inactive). Also, the activity change, negative = inhibition was -11.9% (inactive) in [2], -14.3% (inactive) in [4] and 1.51% (inactive) in assay [12]. Besides, the activity, negative = inhibition in [5] is 0.85% (inactive). Also, the outcome in assay [8] was inactive. Further, the Potency entry in [9], in assay [16], in assay [13] and in [14] was “inactive” each time. The results for the max response in assay [12] (setting [19]) and in assay [12] (setting [20]) were 2.29% and 2.92%, respectively.

Take `Cc1noc(C)c1-c1nccc(-n2ccnc2)n1`: the Potency in [1] was > 11.4 µM (inactive); in [3], 0.2 µM (active); in [6], > 46 µM (inactive); in [7], > 46 µM (inactive); in assay [17] it was 1.26 µM (active); in [18], 3.98 µM (active). In addition, the activity change, negative = inhibition in [2] was 3.6% (inactive); in assay [4] it was -0.351% (inactive); in assay [12], 7.83% (inactive). Moreover, in assay [5], the activity, negative = inhibition is 16.2% (inactive). The compound was classed as inactive in assay [8], in assay [10] and in assay [11]. The Potency entry in assay [9], in [15], in assay [13] and in assay [14] was “inactive” each time. Further, the max response in [12] (setting [19]) turned out to be 12.5%; in assay [12] (setting [20]), 20.6%.

As to `COc1cccc(Nc2ncc3nc(C)c(=O)n(C)c3n2)c1`, the Potency in assay [1] was > 11.4 µM (inactive); in [3] it was 1 µM (active); in assay [6], > 9.22 µM (inactive); in assay [7] it was > 46 µM (inactive). Also, the activity change, negative = inhibition in [2] was -0.695% (inactive); in assay [4], -5.64% (inactive); in [12], -0.403% (inactive). Moreover, the activity, negative = inhibition in assay [5] was -12.2% (inactive). For the same compound, the result in assay [8] was inactive. Also, the Potency result in assay [9], in assay [13] and in assay [14] was “inactive” in each case. Moreover, the max response in [12] (setting [19]) came to 5.56%; in assay [12] (setting [20]) it was 2.52%.

The values above are taken from PubChem BioAssay (NCATS).
